Assay outcomes as filed in PubChem.
Hits are enriched below; roughly 8% of the tested compounds scored in any of these assays.
PostGolgi ctrl – growth of the yeast control strain, post-Golgi counter-screen | efflux-deficient yeast background strain, growth absorbance A615, 16 h | inhibition, % at 10 µM | 5% of 98,000 active | AID 738
PTK2B oligo ant – antagonists of human Pyk2 oligomerization | Q293 cells, Pyk2 FERM NanoBiT luminescence; hits give low values | Q14289 | 0.83% of 99,000 active | z-score (the deposit names both 25 µM and 10 µM);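 active = Z-score of -3 or lower, scaled per plate to the spread of control and sample wells; inactive = z-score above -3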;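 also: negative z-score means lost luminescence so less FERM oligomerization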
PostGolgi yeast – growth inhibition of a yeast mutant, post-Golgi transport screen. post-Golgi transport phenotypic cell assay. inhibition, % at 10 µM. 0.9% of 98,000 active;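 also: yeast cells grown in 1536-well plates; yeast grown about 18 h at 30C before absorbance read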
Cav3 T inh – blocks human Cav3.2 T-type calcium channel. O95180. Cav3.2-expressing cells, Fluo-4 calcium fluorescence FDSS; hits give low values. B-score at 10 µM. 4% of 100,000 active;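 active = single-dose well whose peak fluorescence ratio is a statistical outlier from its plate by either plate-standardised score or position-corrected B-score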
Numbers stand for hits; i = inactive; nt = not tested or not shown. Rule as the data show it, unless noted: active = inhibition above about 30%; inactive = the rest.

SMILES	PostGolgi ctrl	PTK2B oligo ant	PostGolgi yeast	Cav3 T inh
COc1cccc(Cn2cnc3c(NS(=O)(=O)c4ccc(Cl)cc4Cl)c(C)c(C)cc32)c1	i	i	i	-3.5
Cc1ccccc1OCC(=O)O/N=C(\N)Cc1ccc(Cl)cc1	i	i	i	i
CCOc1ccccc1Cn1c(=O)oc2ccc(C)cc21	nt	i	nt	-4.66
COC(=O)c1ccc([C@H]2C=C(C(=O)O)O[C@@H](OCc3ccc(CO)cc3)C2)cc1	nt	nt	nt	i
Cc1ccc(CSCCNC(=O)c2ccc(N(C)S(=O)(=O)c3ccccc3)cc2)cc1	i	i	i	-5.6
O=C(Nc1cccc(C(F)(F)F)c1)c1ccco1	i	i	i	i
Cc1nn(-c2ccccc2)c2c1C(=O)N(Cc1ccccc1)C(=O)C(C)(C)C2	i	i	i	i
COC(=O)CCC(=O)NNC(=O)CCCOc1ccc(Cl)cc1Cl	i	i	i	i
O=C(CN(Cc1ccco1)S(=O)(=O)c1cccs1)Nc1ccccc1C(F)(F)F	i	i	i	i
CC(C)Sc1oc(-c2ccco2)nc1S(=O)(=O)c1ccccc1	41	i	i	i
CCOC(=O)SC1=N/C(=C\c2ccc(N(C)C)cc2)C(=O)S1	i	i	i	nt
CC1CCN(c2nc3ccc(C(=O)N4CCN(Cc5ccc6c(c5)OCO6)CC4)cc3s2)CC1	41	nt	i	nt
CCC(=O)NCCC(c1ccco1)c1ccccc1OC (configuration not stated)	i	i	i	i
Cc1cc(C(=O)CN2C(=O)NC(c3ccccc3)(c3ccccc3)C2=O)c(C)n1Cc1ccccc1	i	i	i	-5
O=C(NCc1ccc(OC(F)(F)F)cc1)C12CN(Cc3ccccc3)CC1C(c1cccc([N+](=O)[O-])c1)=NO2 (configuration not stated)	i	nt	i	-3.8
COc1ccc(-n2c(Cc3cccn3C)nnc2SCC(=O)Nc2ccc3c(c2)OCCO3)cc1	i	nt	i	-10
CCC1(CC)NC(=O)N(CC(=O)Nc2sc3c(c2C(N)=O)CCC3)C1=O	i	i	i	i
Cc1ccc2cc(CN(Cc3nnnn3C3CCCCC3)CC3CCCO3)c(=O)[nH]c2c1 (configuration not stated)	i	i	i	-2.6
O=C(Nc1cccc(F)c1)c1ccc(S(=O)(=O)NCC2CCCO2)cc1 (configuration not stated)	i	i	i	-5.3
C=CCn1c(NCCO)nc2sc3c(c2c1=O)CCC3	i	nt	i	i
Cc1ccc2cc(C=C(C#N)C#N)c(N3CCCCC3)nc2c1	36	i	i	i
Cc1cc(C)n(-c2nc3c(c(=O)[nH]c(=O)n3C)n2CCc2ccccc2)n1	56	i	i	nt
Cc1ccc(C(=O)OCC(=O)Nc2sc3c(c2C#N)CCCC3)cc1NC(=O)c1ccco1	i	i	i	i
CCN(CC)S(=O)(=O)c1ccc(C)c(NC(=O)COC(=O)c2ccc(C)c(S(=O)(=O)N3CCOCC3)c2)c1	i	i	i	-4.2
O=C(Nc1cccc(F)c1)NC1(C(=O)N2CCN3CCCC3C2)CCCCC1 (configuration not stated)	nt	i	nt	i
SMILES	PostGolgi ctrl	PTK2B oligo ant	PostGolgi yeast	Cav3 T inh
CCC(C(=O)NC1CCCC1)N(C(=O)Cn1nnc(-c2ccc(OC)c(OC)c2)n1)C1CCCCC1 (configuration not stated)	i	i	i	i
Cc1nnsc1C(=O)NC(C)C12CC3CC(CC(C3)C1)C2 (configuration not stated)	i	i	i	i
CCOC(=O)N1CCC(N2Cc3cccc(C(=O)Nc4ccc(CC)cc4)c3C2=O)CC1	34	i	i	i
Cc1nc2ccc(NC(=S)NC(C)C)cc2nc1C	i	i	i	i
Cc1ccc(CSCCNC(=O)c2ccc(Cl)c(S(=O)(=O)N3CCOCC3)c2)cc1	i	i	i	-7.4
O=C(O)CCC(=O)Nc1ccccc1C(=O)NCc1ccco1	nt	i	nt	i
CC(=O)N=c1sc2cc(C)ccc2n1C	i	i	i	i
Cc1ccc(-c2nnn(CC(=O)N(Cc3ccccc3)C(C(=O)NC3CCCC3)c3ccncc3)n2)o1 (configuration not stated)	i	i	i	i
Cc1ccc(Cl)cc1N1CCN(C(=O)c2cn(C)c(=O)c3c2c2ccccc2n3C)CC1	57	i	i	i
C=CCn1c(=O)c2c3c(sc2n2c(Nc4ccccc4)nnc12)CCCC3	i	-3.7	i	i
O=C(NCCc1ccc(Cl)cc1)C1CCN(S(=O)(=O)c2cccs2)CC1	i	i	i	-6.7
C/C=C/C=C\C(=O)Nc1cccc(C2=NOC3(C2)C[C@@H](C(N)=O)N(C(=O)c2cc([N+](=O)[O-])cc([N+](=O)[O-])c2)C3)c1 (some centres not stated)	nt	nt	nt	i
O=C(Nc1nc(-c2cccs2)c(-c2ccccc2)s1)c1ccco1	32	i	36	i
CCNc1sc(C(=O)c2cccs2)c(N)c1-c1nc2ccccc2s1	36	i	i	i
COC(=O)C1=C(N)Oc2cc(C)n(CCCn3ccnc3)c(=O)c2C1c1cccc(Cl)c1 (configuration not stated)	nt	i	nt	i
Cc1noc(C)c1CSc1nc2sc3c(c2c(=O)n1C)CCCC3	39.6	i	i	i
Cc1sc(CO)c(Sc2ccccc2)c1C(=O)O	34	nt	i	nt
COc1ccc(C/C(N)=N/OC(=O)Cc2ccccc2)cc1	i	i	i	i
O=S(=O)(N/N=C1/CCCc2ccccc21)c1ccc(Br)cc1	nt	i	nt	-4.2
COCCn1nnnc1C(C(C)C)N1CCOCC1 (configuration not stated)	40	i	i	i
COc1ccc(CCN2C(=NC(=O)CCC(=O)O)SC3CS(=O)(=O)CC32)cc1 (configuration not stated)	i	i	i	i
CCn1c(O)c(/C=N/n2cnnc2)sc1=S	30	i	i	i
CCOC(=O)Cn1c(=NC(=O)CSC(C)=O)sc2cc(OC)ccc21	i	i	i	-10
C/C(=C\C(=O)c1ccncc1)Nc1ccccc1O	i	i	i	-5.7
Cc1ccc2nc(N3CCN(S(=O)(=O)c4ccc(C)c(Cl)c4)CC3)c(C#N)cc2c1	i	i	i	i
SMILES	PostGolgi ctrl	PTK2B oligo ant	PostGolgi yeast	Cav3 T inh
COc1cc(C(=O)NS(=O)(=O)c2ccccc2C)ccc1Cc1cn(C)c2ccc(NC(=O)OC3CCCC3)cc12	nt	nt	nt	-5.9
Cc1cc(=O)c2ccc3ccccc3c2[nH]1	i	i	i	nt
COc1ccc(CN(Cc2cc3cc4c(cc3[nH]c2=O)OCO4)C(=O)NC2CCCCC2)cc1	i	i	i	-6.7
OCCSc1nc(-c2cccnc2)nc2ccccc12	38	i	i	i
CC(C)(C)NC(=O)C(c1ccc(F)cc1)N(Cc1ccco1)C(=O)Cn1nnc(-c2cccs2)n1 (configuration not stated)	nt	i	nt	i
Cc1ccc(C(=O)NCCn2cc(SCC(=O)Nc3cc(C)on3)c3ccccc32)cc1	i	nt	i	-4
Cc1cc(C)c2c(-n3cccc3)c(C(=O)NNS(=O)(=O)c3ccccc3)sc2n1	i	i	i	i
COc1ccc(-n2cnnc2SCC(=O)Nc2ccc(N3CCOCC3)cc2)cc1	i	i	i	i
CN(C1=C(N2CCCCC2)C(=O)c2ccccc2C1=O)c1ccccc1	33	i	i	i
CCOC(=O)c1c(NC(=O)c2c(Br)cnn2C)c(C#N)nn1-c1ccccc1	41.1	i	i	i
CC(=O)NC(C)C(=O)OCC(=O)c1ccc(Cl)s1 (configuration not stated)	36	i	i	i
CCCCCOC(=O)C1=C(C)Nc2nnnn2C1c1ccccc1Cl (configuration not stated)	47.7	i	45.5	i
